# Assay results: PubChem BioAssay (NCATS)
# Inconclusive results are not listed. Values without a mark were called inactive. The source made the active and inactive calls. The call rests on the fitted dose curve; in most records, active means well fitted cell-killing curve with a large enough effect; inconclusive means small, poorly fitted or top-dose-only effect, or effect the other way; inactive means no such curve, though single readings can be large or run the other way.
# Experiment: Viability qHTS for spleen associated tyrosine kinase inhibitor (SYKi) drug resistant MV4-11 cells (AID 1963824); further: nearly all actives have a fitted effect of over 35% in size
# Settings: SYKi-resistant MV4-11 viability, CellTiter-Glo, 72 h; series mostly up to 45 µM
# In short: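 SYK-inhibitor-resistant MV4-11 AML cells were seeded at 500 per well onto compound and cultured 72 hours (37 °C, 5% CO2). CellTiter-Glo was then added, and after 10 min at room temperature, luminescence gave viability.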
# Potency means the concentration at half of the fitted maximal effect.
Compound,Potency,"viability, % of control"
CC(=O)c1[nH]cc(CCC(=O)O)c1CC(=O)O,inactive,
N#CC(CCCN1CCC(O)(c2ccc(Cl)cc2)CC1)(c1ccccc1)c1ccccc1,5.8 µM (active),
CC(C)(C)c1ccc(C(=O)Nc2cc(Cl)c(Br)cc2C(=O)O)cc1,16.4 µM (active),
C/C(=N\NC(=S)N1CCC1)c1ccccn1,0.0074 µM (active),
COc1cn(-c2ccc(-n3cccn3)cc2F)nc(-c2ccnn2-c2ccccc2)c1=O,inactive,
CC1=CC2/C=C(\C)CCC3OC(C)(C)OC3CCC(=O)C23C(=O)NC(CC(C)C)C3C1C (stereo not given),7.96 µM (active),
C[C@@H]1O[C@@H](O[C@H]2[C@H](OC(=O)[C@]34CCC(C)(C)C[C@H]3C3=CCC5[C@@]6(C)C[C@H](O)[C@H](O[C@@H]7O[C@H](CO)[C@@H](O)[C@H](O)[C@H]7O)[C@](CO)(C(=O)O)C6CC[C@@]5(C)[C@]3(C)C[C@H]4O)OC[C@H](O)[C@@H]2O)[C@H](O)[C@H](O)[C@H]1O[C@@H]1OC[C@@H](O)[C@H](O[C@@H]2OC[C@](O)(CO)[C@H]2O)[C@H]1O (stereo not given in full),0.776 µM (active),
CC(C)=CCC/C(C)=C/COCC1OC(n2ccc(=O)[nH]c2=O)C(O)C1O (stereo not given),11.4 µM (active),
CC1(C)CC[C@]2(C(=O)O[C@@H]3O[C@H](CO[C@@H]4O[C@H](CO[C@@H]5O[C@H](CO)[C@H](O)[C@H](O)[C@H]5O)[C@@H](O)[C@H](O)[C@H]4O)[C@@H](O)[C@H](O[C@@H]4O[C@H](CO)[C@@H](O)[C@H](O)[C@H]4O)[C@H]3O)[C@H](O)C[C@]3(C)C(=CCC4[C@@]5(C)CC[C@H](O[C@@H]6OC[C@@H](O)[C@H](O)[C@H]6O)[C@@](C)(C(=O)O)C5CC[C@]43C)[C@@H]2C1 (stereo not given in full),,90.5% [at 9.25 µM]
CC(C)[C@H]1CCC(CO)=C[C@@H]1/C=C(\CO)C(=O)O,inactive,
CCC(O)(C(=O)OCc1ccccc1NC(=O)CCC(=O)O)C(C)O (stereo not given),inactive,
Cc1ccc([C@@H]2CC=C(C(=O)O)[C@H](c3ccc(C(C)(C)C)cc3)N2S(=O)(=O)c2ccc(C)cc2)cc1,16.4 µM (active),
COc1ccc(N2CCN(C(=O)c3cc4c(s3)-c3ccccc3S(=O)(=O)C4)CC2)cc1,inactive,
CCC(C)/C=C(C)/C=C/C1=CC2=C(Cl)C(=O)C(C)(OC(C)=O)C(=O)C2=CN1C(CCC(=O)O)C(=O)O (stereo not given),inactive,
CCOc1ccc2nc(SCCN3CCOCC3)[nH]c2c1,inactive,
C=C1C(=O)O[C@@H]2C[C@H](C)[C@@H]3CC(=O)C(C)=C3C[C@H]12,1.16 µM (active),
C[C@@H]1C/C=C/C=C\C=C\C=C\[C@H](O[C@@H]2O[C@H](C)[C@@H](O)[C@H](N)[C@@H]2O)C[C@@H]2O[C@](O)(C[C@@H](O)C[C@H]3O[C@@H]3/C=C/C(=O)O1)C[C@H](O)[C@H]2C(=O)O,inactive,
O=C(NCc1nc2ccccc2c(=O)n1-c1ccc(F)cc1)Nc1ccc(Cl)c(C(F)(F)F)c1,20.6 µM (active),
COc1cc2ncnc(N3CCC(Oc4cnc5ccccc5n4)C3)c2cc1OC (stereo not given),0.411 µM (active),
COC(=O)C1=COC(OC2OC(CO)C(O)C(O)C2O)C2C1C=CC2(O)CO (stereo not given),inactive,
CCNC(=O)Nc1ccc(-c2nc3c(c(N4CCOCC4C)n2)CCN(C2COC2)C3)cc1 (stereo not given),1.16 µM (active),
COc1cc2c(cc1OC)CC(=O)N(CCCNC[C@H]1Cc3cc(OC)c(OC)cc31)CC2,16.4 µM (active),
C#Cc1cccc(Nc2nc3cc(C(=O)O)ccc3c3cncnc23)c1,2.91 µM (active),
Cc1cc(Nc2ncnc3ccc(NC4=NC(C)(C)CO4)cc23)ccc1Oc1ccn2ncnc2c1,16.4 µM (active),
CN(C)CCOC(C)(c1ccccc1)c1ccc(Cl)cc1 (stereo not given),16.4 µM (active),
C=C1CC2C3(C)C(O)CC(=O)C(C)(C)C3C(O)C(OC(C)=O)C2(C)C2C(=O)OC(C)(C(=O)OC)C(=O)C12C (stereo not given),6.32 µM (active),
C=C(C(=O)O)[C@@H]1CC[C@@]2(C)CCC[C@@](C)(O)[C@@H]2C1,inactive,
O=C(Nc1ccc(-c2ccc(Cl)c(Cl)c2)cc1)C1=C(O)c2ccccc2S(=O)(=O)N1,23.1 µM (active),
COc1c(-c2ccc3cc(NS(C)(=O)=O)ccc3c2)cc(-n2ccc(=O)[nH]c2=O)cc1C(C)(C)C,16.4 µM (active),
CC(=O)C1=CCC2C3CC=C4CC(O)CC(O)C4(C)C3C(O)CC12C (stereo not given),16.1 µM (active),
